The supplement of paper PMC10849652
The full data set covers some 8,800 targets. This sample favours those with a hit. About 0.5% of all pairs of compound and target were hits.

These targets were tested with C1=CC(=CC=C1C2=NC3=C(N2)C=C(C=C3)C(=O)N)OC4=CC=C(C=C4)Cl (assay: log2 fold change, soluble protein after heating vs DMSO (PISA); higher = thermal stabilisation; K562 lysate, 10 uM; active = over 0.2 and 3.5 SD of the protein, either way, in both replicates (recomputed)).
In short: (§1)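 Pellets of K562 cells were dounce-homogenised in PBS pH 7.4 with 1 mM MgCl2, and the crude extract was held at 1 mg/mL protein for a 30 min treatment with 10 μM compound. Aliquots were heated for 3 min over 48°C-58°C and pooled before NP-40 was added to 0.5% at 4°C. The supernatant from 21,000xg for 90 min was quantified by TMTpro 16plex LC-MS/MS with channel sums equalised. Values are reported from duplicates as log-two fold change in thermal stability relative to solvent controls.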

UniProt P28288, sequence (P28288 whole entry, looked up): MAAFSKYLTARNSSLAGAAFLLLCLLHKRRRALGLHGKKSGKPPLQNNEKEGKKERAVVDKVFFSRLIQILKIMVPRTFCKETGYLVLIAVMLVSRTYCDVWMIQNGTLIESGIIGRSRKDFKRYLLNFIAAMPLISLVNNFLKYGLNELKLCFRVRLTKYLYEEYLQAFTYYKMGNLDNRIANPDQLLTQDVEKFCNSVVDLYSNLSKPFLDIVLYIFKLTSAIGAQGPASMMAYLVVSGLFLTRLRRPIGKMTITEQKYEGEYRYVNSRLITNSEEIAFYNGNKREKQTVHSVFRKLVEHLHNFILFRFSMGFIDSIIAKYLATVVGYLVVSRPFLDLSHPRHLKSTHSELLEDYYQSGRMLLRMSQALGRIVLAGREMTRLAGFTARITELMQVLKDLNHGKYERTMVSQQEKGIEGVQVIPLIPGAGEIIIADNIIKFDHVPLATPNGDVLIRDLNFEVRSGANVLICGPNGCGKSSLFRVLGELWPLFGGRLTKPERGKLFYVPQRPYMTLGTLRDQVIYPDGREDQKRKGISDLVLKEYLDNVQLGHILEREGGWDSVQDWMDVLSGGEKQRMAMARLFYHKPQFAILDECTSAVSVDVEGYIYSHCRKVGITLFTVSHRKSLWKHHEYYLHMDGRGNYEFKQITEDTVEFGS
UniProt Q9BRQ8, sequence (Q9BRQ8 whole entry, looked up): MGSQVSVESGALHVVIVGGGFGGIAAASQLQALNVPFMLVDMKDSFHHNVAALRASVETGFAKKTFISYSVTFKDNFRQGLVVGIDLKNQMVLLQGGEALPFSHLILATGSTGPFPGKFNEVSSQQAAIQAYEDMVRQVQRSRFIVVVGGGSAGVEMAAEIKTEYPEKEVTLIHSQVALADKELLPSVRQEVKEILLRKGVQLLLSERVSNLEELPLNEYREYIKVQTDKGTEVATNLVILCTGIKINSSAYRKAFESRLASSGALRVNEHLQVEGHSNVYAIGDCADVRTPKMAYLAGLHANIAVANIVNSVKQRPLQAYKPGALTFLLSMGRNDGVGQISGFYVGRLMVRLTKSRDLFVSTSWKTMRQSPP
UniProt Q9NP73, sequence (Q9NP73 whole entry, looked up): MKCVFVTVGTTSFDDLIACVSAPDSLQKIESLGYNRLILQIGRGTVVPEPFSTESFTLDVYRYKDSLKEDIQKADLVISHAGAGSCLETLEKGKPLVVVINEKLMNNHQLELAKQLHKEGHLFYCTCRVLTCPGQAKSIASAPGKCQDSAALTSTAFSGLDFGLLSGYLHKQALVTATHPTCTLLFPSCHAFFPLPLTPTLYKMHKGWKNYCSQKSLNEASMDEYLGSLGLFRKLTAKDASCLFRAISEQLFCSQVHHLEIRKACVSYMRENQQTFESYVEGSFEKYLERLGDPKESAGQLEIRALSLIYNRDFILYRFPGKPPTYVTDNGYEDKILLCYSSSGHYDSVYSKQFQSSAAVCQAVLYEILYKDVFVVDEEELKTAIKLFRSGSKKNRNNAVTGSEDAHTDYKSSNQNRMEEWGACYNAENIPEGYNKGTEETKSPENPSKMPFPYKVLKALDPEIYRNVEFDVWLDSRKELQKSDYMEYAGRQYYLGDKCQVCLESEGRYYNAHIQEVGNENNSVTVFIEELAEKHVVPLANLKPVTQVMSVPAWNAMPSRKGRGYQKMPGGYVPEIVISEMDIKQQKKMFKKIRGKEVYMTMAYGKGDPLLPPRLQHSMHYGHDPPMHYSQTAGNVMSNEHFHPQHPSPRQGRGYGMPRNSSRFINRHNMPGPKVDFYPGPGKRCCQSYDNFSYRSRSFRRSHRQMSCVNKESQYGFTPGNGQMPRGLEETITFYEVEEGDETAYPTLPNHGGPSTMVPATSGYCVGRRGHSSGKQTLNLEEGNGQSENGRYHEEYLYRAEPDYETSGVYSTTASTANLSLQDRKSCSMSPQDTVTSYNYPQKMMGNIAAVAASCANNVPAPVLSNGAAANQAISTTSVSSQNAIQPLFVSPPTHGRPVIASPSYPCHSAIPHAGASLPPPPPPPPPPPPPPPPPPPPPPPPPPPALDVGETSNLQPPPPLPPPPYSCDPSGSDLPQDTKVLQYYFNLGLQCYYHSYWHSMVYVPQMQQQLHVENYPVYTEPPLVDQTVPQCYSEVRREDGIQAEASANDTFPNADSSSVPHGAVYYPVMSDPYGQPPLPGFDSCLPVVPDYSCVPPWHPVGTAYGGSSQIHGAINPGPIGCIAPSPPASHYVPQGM
UniProt Q16186, sequence (Q16186 whole entry, looked up): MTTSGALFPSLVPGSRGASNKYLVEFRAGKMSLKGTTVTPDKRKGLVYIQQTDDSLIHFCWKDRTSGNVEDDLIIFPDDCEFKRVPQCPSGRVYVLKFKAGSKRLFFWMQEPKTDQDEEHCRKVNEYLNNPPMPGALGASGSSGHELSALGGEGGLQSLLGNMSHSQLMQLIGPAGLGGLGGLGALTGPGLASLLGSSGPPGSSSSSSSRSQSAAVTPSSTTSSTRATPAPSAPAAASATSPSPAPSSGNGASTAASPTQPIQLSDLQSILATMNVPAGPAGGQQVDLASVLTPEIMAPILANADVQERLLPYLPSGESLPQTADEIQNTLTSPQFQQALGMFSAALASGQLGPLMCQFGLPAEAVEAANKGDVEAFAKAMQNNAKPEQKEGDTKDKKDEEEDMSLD
UniProt P33121, sequence (P33121 whole entry, looked up): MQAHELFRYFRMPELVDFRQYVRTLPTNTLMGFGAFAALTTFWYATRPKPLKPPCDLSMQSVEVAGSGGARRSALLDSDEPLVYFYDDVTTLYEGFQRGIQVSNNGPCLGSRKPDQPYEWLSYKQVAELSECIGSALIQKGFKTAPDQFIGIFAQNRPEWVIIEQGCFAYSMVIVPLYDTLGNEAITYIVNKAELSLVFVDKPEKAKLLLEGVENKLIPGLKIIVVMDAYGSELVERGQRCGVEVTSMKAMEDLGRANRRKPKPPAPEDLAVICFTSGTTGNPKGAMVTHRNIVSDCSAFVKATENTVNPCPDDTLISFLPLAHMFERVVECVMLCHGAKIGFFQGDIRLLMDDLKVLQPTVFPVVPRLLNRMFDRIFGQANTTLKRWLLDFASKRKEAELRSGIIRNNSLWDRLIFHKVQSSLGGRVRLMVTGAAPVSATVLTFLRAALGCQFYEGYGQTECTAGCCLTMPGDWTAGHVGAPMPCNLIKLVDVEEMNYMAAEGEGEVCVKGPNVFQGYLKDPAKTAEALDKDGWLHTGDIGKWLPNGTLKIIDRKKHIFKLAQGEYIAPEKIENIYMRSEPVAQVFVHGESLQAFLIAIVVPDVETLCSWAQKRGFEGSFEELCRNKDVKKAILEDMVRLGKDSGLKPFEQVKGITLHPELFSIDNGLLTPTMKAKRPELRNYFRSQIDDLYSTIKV
UniProt P31749, sequence (P31749 whole entry, looked up): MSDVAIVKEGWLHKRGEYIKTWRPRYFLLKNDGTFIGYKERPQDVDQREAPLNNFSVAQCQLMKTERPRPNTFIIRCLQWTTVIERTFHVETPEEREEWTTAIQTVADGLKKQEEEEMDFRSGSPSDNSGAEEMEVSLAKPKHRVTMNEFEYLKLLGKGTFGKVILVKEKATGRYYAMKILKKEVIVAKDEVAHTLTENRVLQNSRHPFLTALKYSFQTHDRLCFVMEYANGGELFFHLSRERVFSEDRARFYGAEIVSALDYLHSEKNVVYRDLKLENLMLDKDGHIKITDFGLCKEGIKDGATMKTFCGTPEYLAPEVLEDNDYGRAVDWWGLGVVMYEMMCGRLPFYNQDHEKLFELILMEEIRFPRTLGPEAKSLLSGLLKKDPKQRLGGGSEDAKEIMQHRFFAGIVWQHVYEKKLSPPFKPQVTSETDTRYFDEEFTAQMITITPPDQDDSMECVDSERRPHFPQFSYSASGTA
UniProt Q9UNA0, sequence (Q9UNA0 whole entry, looked up): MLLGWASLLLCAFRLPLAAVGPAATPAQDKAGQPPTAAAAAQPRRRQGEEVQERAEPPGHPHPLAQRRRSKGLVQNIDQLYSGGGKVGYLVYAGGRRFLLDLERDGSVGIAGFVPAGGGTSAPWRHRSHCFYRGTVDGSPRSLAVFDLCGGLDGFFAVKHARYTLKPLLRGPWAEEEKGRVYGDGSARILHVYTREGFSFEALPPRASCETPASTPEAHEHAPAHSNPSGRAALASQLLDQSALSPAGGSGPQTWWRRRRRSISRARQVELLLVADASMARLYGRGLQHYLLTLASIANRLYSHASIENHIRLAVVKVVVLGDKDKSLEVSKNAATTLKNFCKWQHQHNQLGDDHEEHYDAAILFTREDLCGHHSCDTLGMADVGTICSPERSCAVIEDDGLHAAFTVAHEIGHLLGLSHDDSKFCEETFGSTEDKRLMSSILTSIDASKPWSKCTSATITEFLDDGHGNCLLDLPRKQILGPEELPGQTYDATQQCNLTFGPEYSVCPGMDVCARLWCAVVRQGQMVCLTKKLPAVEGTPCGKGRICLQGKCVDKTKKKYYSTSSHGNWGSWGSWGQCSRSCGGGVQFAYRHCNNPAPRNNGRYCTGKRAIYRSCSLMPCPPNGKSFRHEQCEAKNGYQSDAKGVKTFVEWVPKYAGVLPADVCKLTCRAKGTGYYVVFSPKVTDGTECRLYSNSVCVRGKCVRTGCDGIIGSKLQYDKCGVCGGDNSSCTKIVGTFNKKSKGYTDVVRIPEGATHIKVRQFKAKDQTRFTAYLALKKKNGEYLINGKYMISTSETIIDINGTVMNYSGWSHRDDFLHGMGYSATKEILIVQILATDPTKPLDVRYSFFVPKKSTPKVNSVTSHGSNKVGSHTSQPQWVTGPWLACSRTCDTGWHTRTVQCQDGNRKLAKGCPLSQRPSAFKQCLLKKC
UniProt Q12904, sequence (Q12904 whole entry, looked up): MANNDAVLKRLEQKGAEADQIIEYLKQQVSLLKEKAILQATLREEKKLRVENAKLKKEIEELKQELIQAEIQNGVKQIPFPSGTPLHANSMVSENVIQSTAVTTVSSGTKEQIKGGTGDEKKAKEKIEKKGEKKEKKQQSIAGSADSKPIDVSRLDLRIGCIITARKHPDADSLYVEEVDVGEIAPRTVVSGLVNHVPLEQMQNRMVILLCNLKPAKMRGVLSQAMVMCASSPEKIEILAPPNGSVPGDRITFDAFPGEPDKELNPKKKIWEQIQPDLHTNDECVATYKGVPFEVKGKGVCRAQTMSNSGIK

log2 fold change, inactive:
ADRM1 (UniProt Q16186) 0.007
ADD1 isoform 3 (UniProt P35611) 0.033
AGGF1 (UniProt Q8N302) 0.054
ANKRD40 (UniProt Q6AI12) 0.093
AIMP1 isoform 2 (UniProt Q12904) -0.028
AMPD3 isoform 4 (UniProt Q01432) 0.031
AGTPBP1 (UniProt Q9UPW5) 0.027
AIFM2 (UniProt Q9BRQ8) 0.224
ARL1 (UniProt P40616) 0.037
ACSL1 (UniProt P33121) -0.153
ACTBL2 (UniProt Q562R1) 0.02
ALG13 (UniProt Q9NP73) 0.049
AGPS (UniProt O00116) -0.014
ARL15 (UniProt Q9NXU5) -0.009
ALDH2 (UniProt P05091) -0.062
ADAM17 (UniProt P78536) 0.017
ABCF2 isoform 2 (UniProt Q9UG63) -0.049
AK4 (UniProt P27144) -0.024
ABCD3 (UniProt P28288) 0.217
ADAMTS5 (UniProt Q9UNA0) 0.044
ABHD16A (UniProt O95870) 0.03
AGO4 (UniProt Q9HCK5) 0.031
ALDH1B1 (UniProt P30837) -0.035
ANXA5 (UniProt P08758) -0.024
ANKRD27 (UniProt Q96NW4) 0.07
AMMECR1 (UniProt Q9Y4X0) 0.019
AP1G2 (UniProt O75843) 0.068
ASPH (UniProt Q12797) -0.013
ABI1 isoform 9 (UniProt Q8IZP0) 0.025
ABL2 (UniProt P42684) 0.053
AMD1 (UniProt P17707) -0.091
ANKRD52 (UniProt Q8NB46) 0.026
ANP32E (UniProt Q9BTT0) 0.016
AKT1 (UniProt P31749) -0.004
ACAA1 (UniProt P09110) 0.041
AFF4 (UniProt Q9UHB7) 0.007

Each target was assayed with C1=CC2=C(C=CC(=C2)/C=C\3/C(=O)NC(=NCC4=CC=CS4)S3)N=C1 in the same assay as above.
In short: as §1

log2 fold change, inactive:
ADRM1 (UniProt Q16186) -0.026
ADD1 isoform 3 (UniProt P35611) 0.011
AGGF1 (UniProt Q8N302) -0.19
ANKRD40 (UniProt Q6AI12) -0.143
AIMP1 isoform 2 (UniProt Q12904) 0.001
AMPD3 isoform 4 (UniProt Q01432) 0.007
AGTPBP1 (UniProt Q9UPW5) -0.029
AIFM2 (UniProt Q9BRQ8) 0.071
ARL1 (UniProt P40616) -0.022
ACSL1 (UniProt P33121) 0.086
ACTBL2 (UniProt Q562R1) 0.043
ALG13 (UniProt Q9NP73) -0.008
AGPS (UniProt O00116) 0.037
ARL15 (UniProt Q9NXU5) 0.011
ALDH2 (UniProt P05091) 0.03
ADAM17 (UniProt P78536) 0.023
ABCF2 isoform 2 (UniProt Q9UG63) -0.025
AK4 (UniProt P27144) -0.01
ABCD3 (UniProt P28288) -0.051
ADAMTS5 (UniProt Q9UNA0) -0.05
ABHD16A (UniProt O95870) 0.046
AGO4 (UniProt Q9HCK5) -0.02
ALDH1B1 (UniProt P30837) -0.004
ANXA5 (UniProt P08758) 0.014
ANKRD27 (UniProt Q96NW4) 0.04
AMMECR1 (UniProt Q9Y4X0) -0.045
AP1G2 (UniProt O75843) -0.116
ASPH (UniProt Q12797) 0.075
ABI1 isoform 9 (UniProt Q8IZP0) 0.01
ABL2 (UniProt P42684) -0.014
AMD1 (UniProt P17707) -0.075
ANKRD52 (UniProt Q8NB46) -0.011
ANP32E (UniProt Q9BTT0) -0.021
AKT1 (UniProt P31749) 0.121
ACAA1 (UniProt P09110) 0.015
AFF4 (UniProt Q9UHB7) -0.063
